# Values joined by “and” are separate entries in the source; they are usually repeats but may differ in a detail not shown here. Equal entries are not always repeated. Records with an inconclusive call do not appear. Active and inactive are the calls of the source. Rule for the calls: active = hit-call score of the fitted dose curve at least 0.9, where 1 is the maximum; inconclusive = response in the unintended direction; inactive = score below 0.9.
# What was measured:
# [1] = target: rat Glutamate, NMDA Agonist Site (GluNMDA), Grin1 (gene 24408) (UniProt P35439); assay: NVS_LGIC_rGluNMDA_Agonist: NovaScreen (NVS) Ligand-Gated Ion Channel Assay for rat Glutamate, NMDA Agonist Site (GluNMDA) (AID 2283327)
# How it was run: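 Rat forebrain membranes, radioligand binding in the agonist-site protocol; 1 h after dosing; filter-based scintillation counting. Single-concentration duplicate screen at 25 uM, then concentration-response up to 50 uM for actives; gain-of-signal vs DMSO.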
# [2] = target: human Peripheral-type Benzodiazepine Receptor (PBR), TSPO (gene 706) (UniProt P30536); assay: NVS_MP_hPBR: NovaScreen (NVS) Membrane Protein Assay for human Peripheral-type Benzodiazepine Receptor (PBR) (AID 2283331);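 note: hits reduce radioligand binding relative to DMSO baseline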
# human Peripheral-type Benzodiazepine Receptor (PBR), TSPO (gene 706), sequence (P30536 whole entry, looked up): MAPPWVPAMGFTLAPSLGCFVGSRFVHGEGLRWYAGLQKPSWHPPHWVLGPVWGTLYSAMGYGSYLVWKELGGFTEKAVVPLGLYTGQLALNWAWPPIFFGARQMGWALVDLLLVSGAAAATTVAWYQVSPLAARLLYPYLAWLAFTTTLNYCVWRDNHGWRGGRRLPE
# How it was run: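 Human colonic cell membranes were incubated with test chemical for 1 hour; radioligand binding was measured by filter-based scintillation counting. Primary screen ran in duplicate at 25 uM, with actives followed in concentration series; loss of signal versus DMSO baseline.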
# [3] = target: rat Opioid Receptor, Non-selective Binding, Oprm1 (gene 25601) (UniProt P33535); assay: NVS_GPCR_rOpiate_NonSelective: NovaScreen (NVS) G Protein-Coupled Receptor Assay for rat Opioid Receptor, Non-selective Binding (AID 2283318)
# rat Opioid Receptor, Non-selective Binding, Oprm1 (gene 25601), sequence (P33535 whole entry, looked up): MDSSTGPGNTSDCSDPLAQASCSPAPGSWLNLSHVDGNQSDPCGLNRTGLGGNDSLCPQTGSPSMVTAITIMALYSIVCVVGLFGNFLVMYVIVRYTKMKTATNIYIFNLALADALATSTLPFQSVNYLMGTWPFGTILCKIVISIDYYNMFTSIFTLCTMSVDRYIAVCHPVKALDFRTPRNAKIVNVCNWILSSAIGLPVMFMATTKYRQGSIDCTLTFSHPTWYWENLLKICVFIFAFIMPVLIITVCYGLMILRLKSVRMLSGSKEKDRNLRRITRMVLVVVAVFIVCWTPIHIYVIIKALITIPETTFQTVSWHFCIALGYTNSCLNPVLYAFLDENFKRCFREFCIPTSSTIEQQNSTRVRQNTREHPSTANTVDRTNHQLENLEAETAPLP
# How it was run: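 Rat forebrain membranes, cell-free radioligand binding with filter-based scintillation counting, read 1.5 h after dosing. Primary screen in duplicate at 25 uM; actives retested in concentration series. Loss of signal versus DMSO baseline scored.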
# [4] = target: Sodium channel protein type 1 subunit alpha (Rattus norvegicus) (UniProt P04774); assay: NVS_IC_rNaCh_site2: NovaScreen (NVS) Ion Channel Assay for rat Sodium Channel, Site 2 (NaCh) (AID 2283322);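 note: hit means loss of radioligand binding signal relative to DMSO so AC50 marks displacement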
# How it was run: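 Membranes: rat forebrain. Format: competitive radioligand displacement, filter separation, scintillation readout, 1 h exposure. Primary screen in duplicate at 25 uM; actives retested in concentration series.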
# [5] = target: rat Neonicotinoid receptor (NNR), Chrna7 (gene 25302) (UniProt Q05941); assay: NVS_LGIC_rNNR_BungSens: NovaScreen (NVS) Ligand-Gated Ion Channel Assay for rat Neonicotinoid receptor (NNR) (AID 2283315)
# How it was run: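 Radioligand displacement binding on rat cortical membranes, 2.5 h incubation, filtration and scintillation counting. Loss of specific binding fitted relative to DMSO.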
# [6] = target: Voltage-dependent N-type calcium channel subunit alpha-1B (Rattus norvegicus) (UniProt Q02294); assay: NVS_IC_rCaChN: NovaScreen (NVS) Ion Channel Assay for rat Calcium Channel, Type N (CaChN) (AID 2283317)
# [7] = target: human Serotonin, 5-Hydroxytryptamine Receptor 3 (5HT3), HTR3A (gene 3359) (UniProt P46098); assay: NVS_LGIC_h5HT3: NovaScreen (NVS) Ligand-Gated Ion Channel Assay for human Serotonin, 5-Hydroxytryptamine Receptor 3 (5HT3) (AID 2283325)
# human Serotonin, 5-Hydroxytryptamine Receptor 3 (5HT3), HTR3A (gene 3359), sequence (P46098 whole entry, looked up): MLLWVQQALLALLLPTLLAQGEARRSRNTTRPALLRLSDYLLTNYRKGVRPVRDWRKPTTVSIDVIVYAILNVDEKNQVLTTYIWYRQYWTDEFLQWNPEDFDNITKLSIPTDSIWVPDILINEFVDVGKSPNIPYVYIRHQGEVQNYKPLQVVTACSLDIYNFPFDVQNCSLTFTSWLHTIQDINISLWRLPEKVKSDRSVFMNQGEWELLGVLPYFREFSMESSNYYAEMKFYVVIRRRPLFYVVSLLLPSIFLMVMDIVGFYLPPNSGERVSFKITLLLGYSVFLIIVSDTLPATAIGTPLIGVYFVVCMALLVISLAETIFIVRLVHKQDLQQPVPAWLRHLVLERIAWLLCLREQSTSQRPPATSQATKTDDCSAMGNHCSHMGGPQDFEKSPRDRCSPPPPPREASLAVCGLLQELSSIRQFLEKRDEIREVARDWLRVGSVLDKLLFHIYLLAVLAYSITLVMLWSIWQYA
# How it was run: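 Radioligand displacement binding to human 5-HT3 from HEK293 membranes, read by filter-based scintillation counting after 1 h. Screen at 25 uM in duplicate; chemicals passing threshold were retested in concentration-response up to 50 uM.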
# [8] = NVS_IC_rCaDHPRCh_L: NovaScreen (NVS) Ion Channel Assay for rat Calcium Channel, Type L, Dihydropyridine Site (CaDHPRCh_L) (AID 2283320)
# How it was run: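 Radioligand binding to dihydropyridine site on rat cortical membranes, filter-based scintillation counting, 1 h after dosing. Screened in duplicate at 25 uM; actives rerun in concentration-response up to 50 uM. Loss of signal versus DMSO baseline.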
# [9] = target: rat Vasopressin 1 Receptor (V1), Avpr1a (gene 25107) (UniProt P30560); assay: NVS_GPCR_rV1: NovaScreen (NVS) G Protein-Coupled Receptor Assay for rat Vasopressin 1 Receptor (V1) (AID 2283316)
# How it was run: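 Radioligand binding on rat liver membranes, 1.5 h incubation, filter-based scintillation counting. Single 25 uM screen in duplicate; chemicals meeting threshold (e.g. 30% inhibition) run in concentration-response up to 50 uM.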
# [10] = target: bovine Gamma-Aminobutyric Acid Type A Receptor BDZ, alpha 5 site (GABARa5), GABRA5 (gene 523515) (UniProt Q08E50); assay: NVS_LGIC_bGABARa5: NovaScreen (NVS) Ligand-Gated Ion Channel Assay for bovine Gamma-Aminobutyric Acid Type A Receptor BDZ, alpha 5 site (GABARa5) (AID 2283323)
# How it was run: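 Radioligand competitive displacement binding on bovine hippocampal membranes, read 1 hr after dosing by filter-based scintillation counting. Primary screen at 25 uM in duplicate; actives (e.g. ≥30% inhibition) then run in concentration-response up to 50 uM.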
# [11] = target: human Constitutive Androstane Receptor (CAR), NR1I3 (gene 9970) (UniProt Q14994); assay: NVS_NR_hCAR_Agonist: NovaScreen (NVS) Nuclear Receptor Binding Assay for human Constitutive Androstane Receptor Agonism (CAR) (AID 2283328)
# How it was run: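 Cell-free TR-FRET binding readout with extracted human CAR protein, read 1 h after dosing. Gain of signal fitted against DMSO baseline. Single-concentration duplicates at 25 uM, then concentration-response up to 50 uM for actives.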
# [12] = target: rat Thyrotropin Releasing Hormone Receptor (TRH), Trhr (gene 25570) (UniProt Q01717); assay: NVS_GPCR_rTRH: NovaScreen (NVS) G Protein-Coupled Receptor Assay for rat Thyrotropin Releasing Hormone Receptor (TRH) (AID 2283329);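 note: hit means lower bound tracer signal versus DMSO baseline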
# rat Thyrotropin Releasing Hormone Receptor (TRH), Trhr (gene 25570), sequence (Q01717 whole entry, looked up): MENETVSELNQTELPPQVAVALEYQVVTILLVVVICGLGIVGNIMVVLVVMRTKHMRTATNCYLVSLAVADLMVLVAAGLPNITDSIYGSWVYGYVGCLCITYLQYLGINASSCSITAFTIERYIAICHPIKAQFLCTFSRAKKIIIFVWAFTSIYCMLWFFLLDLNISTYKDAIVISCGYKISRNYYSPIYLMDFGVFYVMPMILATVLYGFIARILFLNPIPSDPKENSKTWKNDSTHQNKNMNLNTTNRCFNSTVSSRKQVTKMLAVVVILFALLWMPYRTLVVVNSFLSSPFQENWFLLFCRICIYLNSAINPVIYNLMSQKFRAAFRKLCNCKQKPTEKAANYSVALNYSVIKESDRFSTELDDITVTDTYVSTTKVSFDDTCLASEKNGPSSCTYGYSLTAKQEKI
# How it was run: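 Test compounds are screened at 25 uM in duplicate against radioligand binding in rat forebrain membranes, with active pairs followed up over a concentration range. Detection uses filter-based radiodetection after a 4 h exposure.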
# [13] = target: rat Oxytocin Receptor (OXT), Oxtr (gene 25342) (UniProt P70536); assay: NVS_GPCR_rOXT: NovaScreen (NVS) G Protein-Coupled Receptor Assay for rat Oxytocin Receptor (OXT) (AID 2283330)
# rat Oxytocin Receptor (OXT), Oxtr (gene 25342), sequence (P70536 whole entry, looked up): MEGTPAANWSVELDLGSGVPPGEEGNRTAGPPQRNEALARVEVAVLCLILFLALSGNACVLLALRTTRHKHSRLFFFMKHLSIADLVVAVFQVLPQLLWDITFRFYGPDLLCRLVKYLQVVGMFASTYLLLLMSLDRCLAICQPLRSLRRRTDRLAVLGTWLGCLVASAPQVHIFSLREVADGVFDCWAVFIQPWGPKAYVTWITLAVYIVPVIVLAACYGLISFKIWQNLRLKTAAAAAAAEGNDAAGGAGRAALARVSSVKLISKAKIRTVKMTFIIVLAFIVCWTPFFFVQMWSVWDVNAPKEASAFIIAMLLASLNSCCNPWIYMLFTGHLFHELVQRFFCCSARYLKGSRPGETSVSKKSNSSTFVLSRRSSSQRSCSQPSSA
# How it was run: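 Radioligand displacement on rat uterine membranes, 1 h incubation, filter-based scintillation counting. Chemicals were screened in duplicate at 25 uM, and those passing threshold were retested in concentration-response up to 50 uM. Loss of binding was fitted versus DMSO.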
# [14] = target: rat Glutamate, AMPA Site (AMPA), Gria1 (gene 50592) (UniProt P19490); assay: NVS_LGIC_rAMPA: NovaScreen (NVS) Ligand-Gated Ion Channel Assay for rat Glutamate, AMPA Site (AMPA) (AID 2283324)
# rat Glutamate, AMPA Site (AMPA), Gria1 (gene 50592), sequence (P19490 whole entry, looked up): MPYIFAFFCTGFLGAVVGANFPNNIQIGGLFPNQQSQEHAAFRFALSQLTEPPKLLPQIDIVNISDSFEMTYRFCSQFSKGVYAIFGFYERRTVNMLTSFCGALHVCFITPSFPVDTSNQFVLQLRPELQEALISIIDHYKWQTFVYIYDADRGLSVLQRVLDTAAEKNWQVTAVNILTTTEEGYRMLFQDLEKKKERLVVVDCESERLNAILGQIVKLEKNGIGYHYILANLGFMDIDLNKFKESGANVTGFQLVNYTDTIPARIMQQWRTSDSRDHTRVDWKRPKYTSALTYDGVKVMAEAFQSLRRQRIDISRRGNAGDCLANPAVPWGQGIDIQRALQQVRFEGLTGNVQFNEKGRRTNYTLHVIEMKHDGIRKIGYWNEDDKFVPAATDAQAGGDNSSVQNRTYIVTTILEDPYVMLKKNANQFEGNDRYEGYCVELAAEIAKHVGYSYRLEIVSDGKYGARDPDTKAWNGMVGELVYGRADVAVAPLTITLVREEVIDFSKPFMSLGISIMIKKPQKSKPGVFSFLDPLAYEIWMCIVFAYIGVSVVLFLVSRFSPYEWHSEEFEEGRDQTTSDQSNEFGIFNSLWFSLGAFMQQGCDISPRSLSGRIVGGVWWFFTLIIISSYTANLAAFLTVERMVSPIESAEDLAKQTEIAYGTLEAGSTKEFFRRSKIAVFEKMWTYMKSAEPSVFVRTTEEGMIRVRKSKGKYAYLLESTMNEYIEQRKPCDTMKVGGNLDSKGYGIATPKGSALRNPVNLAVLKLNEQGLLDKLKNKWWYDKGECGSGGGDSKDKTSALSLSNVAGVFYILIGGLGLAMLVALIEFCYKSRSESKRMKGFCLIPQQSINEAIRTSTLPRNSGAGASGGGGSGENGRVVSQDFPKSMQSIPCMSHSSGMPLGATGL
# How it was run: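 Rat forebrain membranes; radioligand binding read 1 h after dosing by filtration and scintillation counting. Duplicate single-point screen at 25 uM, then concentration-response to 50 uM for threshold hits (e.g. 30% inhibition); loss of signal vs DMSO.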
# NCBI gene 257648 = assay: NVS_IC_rCaChN: NovaScreen (NVS) Ion Channel Assay for Calcium Channel, Type N (CaChN) (AID 2283317)
# [15] = target: Voltage-gated inwardly rectifying potassium channel KCNH2 (Homo sapiens) (UniProt Q12809); assay: NVS_IC_hKhERGCh: NovaScreen (NVS) Ion Channel Assay for human Potassium Channel ERG (KhERGCh) (AID 2283333)
# Voltage-gated inwardly rectifying potassium channel KCNH2 (Homo sapiens), sequence (Q12809 whole entry, looked up): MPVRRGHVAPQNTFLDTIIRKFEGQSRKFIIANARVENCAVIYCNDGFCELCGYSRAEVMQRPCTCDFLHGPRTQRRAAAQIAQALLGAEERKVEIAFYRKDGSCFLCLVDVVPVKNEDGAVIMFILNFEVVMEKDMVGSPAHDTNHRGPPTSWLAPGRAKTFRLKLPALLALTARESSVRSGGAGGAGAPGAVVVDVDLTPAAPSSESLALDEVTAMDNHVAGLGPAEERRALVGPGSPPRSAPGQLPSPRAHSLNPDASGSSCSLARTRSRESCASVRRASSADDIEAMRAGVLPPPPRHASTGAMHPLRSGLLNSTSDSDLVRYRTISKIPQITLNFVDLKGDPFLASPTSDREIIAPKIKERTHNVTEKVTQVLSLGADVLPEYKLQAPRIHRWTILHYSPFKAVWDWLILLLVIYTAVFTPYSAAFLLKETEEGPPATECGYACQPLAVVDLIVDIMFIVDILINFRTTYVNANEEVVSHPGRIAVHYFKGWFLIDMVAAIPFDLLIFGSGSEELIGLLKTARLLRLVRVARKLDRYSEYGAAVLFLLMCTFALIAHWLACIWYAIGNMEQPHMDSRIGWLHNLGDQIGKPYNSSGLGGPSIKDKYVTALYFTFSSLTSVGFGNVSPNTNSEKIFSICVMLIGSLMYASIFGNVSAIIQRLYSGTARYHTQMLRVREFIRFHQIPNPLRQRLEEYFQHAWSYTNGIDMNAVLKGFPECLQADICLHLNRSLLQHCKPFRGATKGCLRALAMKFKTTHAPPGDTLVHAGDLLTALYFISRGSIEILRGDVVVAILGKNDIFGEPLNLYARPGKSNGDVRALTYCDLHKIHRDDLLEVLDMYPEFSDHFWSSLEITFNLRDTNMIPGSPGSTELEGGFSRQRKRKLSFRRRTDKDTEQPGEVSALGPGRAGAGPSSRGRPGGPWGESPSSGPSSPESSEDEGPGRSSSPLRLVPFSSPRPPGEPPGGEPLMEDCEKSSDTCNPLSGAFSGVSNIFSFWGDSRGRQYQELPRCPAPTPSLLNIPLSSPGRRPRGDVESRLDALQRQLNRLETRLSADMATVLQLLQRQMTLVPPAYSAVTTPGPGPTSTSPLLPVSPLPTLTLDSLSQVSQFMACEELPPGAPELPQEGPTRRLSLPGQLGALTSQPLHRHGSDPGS
# How it was run: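 Cell-free radioligand competition binding on hERG protein extracted from CHO cells, read by filter-based scintillation counting 0.75 h after dosing. Primary screen at 25 uM in duplicate, actives followed in concentration series. Signal loss fitted versus DMSO.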
# [16] = target: human Androgen Receptor (AR), AR (gene 367) (UniProt P10275); assay: NVS_NR_hAR: NovaScreen (NVS) Nuclear Receptor Binding Assay for human Androgen Receptor (AR) (AID 2283332)
# human Androgen Receptor (AR), AR (gene 367), sequence (P10275 whole entry, looked up): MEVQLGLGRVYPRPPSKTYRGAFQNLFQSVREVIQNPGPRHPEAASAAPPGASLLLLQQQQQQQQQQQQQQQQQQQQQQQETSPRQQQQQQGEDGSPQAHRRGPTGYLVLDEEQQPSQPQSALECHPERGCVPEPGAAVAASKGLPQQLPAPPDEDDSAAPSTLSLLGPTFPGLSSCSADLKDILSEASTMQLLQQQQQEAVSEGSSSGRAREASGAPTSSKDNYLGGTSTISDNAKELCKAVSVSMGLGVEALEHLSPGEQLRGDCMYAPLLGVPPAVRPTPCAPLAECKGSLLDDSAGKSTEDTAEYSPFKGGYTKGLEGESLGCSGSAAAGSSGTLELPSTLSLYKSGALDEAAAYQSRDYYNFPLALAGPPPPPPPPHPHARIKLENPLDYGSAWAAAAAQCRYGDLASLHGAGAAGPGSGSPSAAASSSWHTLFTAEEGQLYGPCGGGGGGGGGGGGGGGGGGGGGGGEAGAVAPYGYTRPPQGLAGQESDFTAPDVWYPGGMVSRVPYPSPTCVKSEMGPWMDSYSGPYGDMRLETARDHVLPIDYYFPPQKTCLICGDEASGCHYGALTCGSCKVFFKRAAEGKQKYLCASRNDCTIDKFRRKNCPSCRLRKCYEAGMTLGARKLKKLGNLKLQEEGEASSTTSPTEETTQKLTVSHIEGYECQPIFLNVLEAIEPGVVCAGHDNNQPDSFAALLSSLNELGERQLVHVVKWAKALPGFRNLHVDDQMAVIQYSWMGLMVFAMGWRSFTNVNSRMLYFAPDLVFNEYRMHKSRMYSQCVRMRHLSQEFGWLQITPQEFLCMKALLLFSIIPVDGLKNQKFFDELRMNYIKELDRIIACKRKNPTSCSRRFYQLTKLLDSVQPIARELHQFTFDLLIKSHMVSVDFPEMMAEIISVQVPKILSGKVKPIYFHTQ
# How it was run: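 Actives from a duplicate 25 uM single-point screen went on to concentration series. Read-out after 20 h was scintillation counting of displaced radioligand in LnCAP extract, with DMSO as baseline.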
# [17] = target: bovine Gamma-Aminobutyric Acid Type A Receptor BDZ, alpha 1 site (GABARa1), GABRA1 (gene 780973) (UniProt P08219); assay: NVS_LGIC_bGABARa1: NovaScreen (NVS) Ligand-Gated Ion Channel Assay for bovine Gamma-Aminobutyric Acid Type A Receptor BDZ, alpha 1 site (GABARa1) (AID 2283321)
# How it was run: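 Radioligand competition binding on bovine cortical membranes, 0.75 h, filter-based scintillation counting. Primary single concentration 25 uM in duplicate; actives rerun in concentration-response to 50 uM max. Loss of signal fitted versus DMSO.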
# NCBI gene 24521 = assay: NVS_IC_rKATPCh: NovaScreen (NVS) Ion Channel Assay for rat Potassium Channel, ATP-Sensitive (KATPCh) (AID 2283319)
# How it was run: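 Rat cortical membranes; radioligand binding at ATP-sensitive K channel site, filter-based scintillation counting 2 h after dosing. Single-point duplicate screen at 25 uM, hits rerun in concentration-response up to 50 uM; loss of signal versus DMSO.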
# [18] = target: rat Gamma-Aminobutyric Acid Type A Receptor, Non-Selective (GABAR-NonSelective), Gabra1 (gene 29705) (UniProt P62813); assay: NVS_LGIC_rGABAR_NonSelective: NovaScreen (NVS) Ligand-Gated Ion Channel Assay for rat Gamma-Aminobutyric Acid Type A Receptor, Non-Selective (GABAR-NonSelective) (AID 2283326)
# How it was run: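 Radioligand displacement on rat whole-brain extract, 1 h, filter scintillation readout; signal loss fitted versus DMSO. Primary screen in duplicate at 25 uM; hits (e.g. ≥30% inhibition) retested in concentration-response up to 50 uM.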
compound,measurement,setting,value
CCSC(=O)N(CC)C1CCCCC1,outcome,[1],inactive
same,outcome,[2],inactive
C[C@]12CCC(=O)C=C1CC[C@@H]1[C@@H]2CC[C@]2(C)C(=O)CC[C@@H]12,outcome,[3],inactive
same,AC50,[4],25 µM (active)
O=C(N[C@H]1CN2CCC1CC2)c1cc2ccoc2cn1,AC50,[5],11.4 nM (active)
same,outcome,[6],inactive
same,AC50,[4],11.7 µM (active)
same,AC50,[7],1.35 µM (active)
CN(C)CCO,AC50,[8],25 µM (active)
CO/C=C(/C(=O)OC)c1ccccc1COc1cccc(C(F)(F)F)n1,AC50,[2],4.21 µM (active)
CCOP(=S)(OCC)SCSC(C)(C)C,outcome,[5],inactive
CCC(C)(CC)c1cc(NC(=O)c2c(OC)cccc2OC)on1,AC50,[9],2.57 µM (active)
same,outcome,[8],inactive
same,outcome,[10],inactive
same,outcome,[2],inactive
O=C(O)C(F)(F)C(F)(F)C(F)(F)C(F)(F)C(F)(F)F,outcome,[7],inactive
same,outcome,[11],inactive
Sc1ccccc1,outcome,[12],inactive
O=C(NC(=O)c1cc(F)c(F)cc1Cl)Nc1cc(F)ccc1N1CCC(C(=O)O)CC1,outcome,[13],inactive
Clc1ccc(C(c2ccccc2Cl)C(Cl)(Cl)Cl)cc1 (stereo unspecified),outcome,[6],inactive
same,outcome,[14],inactive
CCCCCCCCCC[N+](C)(C)CCCCCCCCCC,AC50,NCBI gene 257648,41.7 µM (active)
same,AC50,[8],10.2 µM (active)
same,AC50,[4],1.03 µM (active)
same,outcome,[7],inactive
same,AC50,[13],18.6 µM (active)
same,AC50,[2],21.5 µM (active)
Cc1cccc(C)c1N,outcome,[14],inactive
OCC(O)CO,outcome,[12],inactive
Cc1ccccc1CO[C@@H]1C[C@@]2(C(C)C)CC[C@]1(C)O2,AC50,[2],8.27 µM (active)
CC(C)(c1ccccc1)c1ccc(O)cc1,AC50,[8],25 µM (active)
same,AC50,[4],31.4 µM (active)
same,outcome,[2],inactive
Oc1ccc(Cl)cc1Cl,outcome,[15],inactive
CCC(=O)O[C@H]1CC[C@H]2[C@@H]3CCC4=CC(=O)CC[C@]4(C)[C@H]3CC[C@]12C,outcome,[6],inactive
same,AC50,[16],26.8 nM (active) and 48 nM (active)
C[C@]12CCC(=O)C=C1CC[C@@H]1[C@@H]2CC[C@@]2(C)[C@H]1CC[C@]2(C)O,AC50,[4],3.26 µM (active)
same,outcome,[12],inactive
Clc1ccc(Cl)cc1,outcome,[7],inactive
same,outcome,[13],inactive
CC(c1ccc(O)cc1)(c1ccc(O)cc1)c1ccc(O)cc1,outcome,[17],inactive
same,outcome,[14],inactive
same,outcome,[1],inactive
Oc1ccc(C(c2ccc(O)cc2)(C(F)(F)F)C(F)(F)F)cc1,AC50,[4],5.87 µM (active)
same,AC50,[1],19.5 µM (active)
same,AC50,[13],13.6 µM (active)
Cc1cc2c3c(c1)C(c1ccccc1)=N[C@@H](NC(=O)c1ccncc1)C(=O)N3CC2,AC50,[17],25 µM (active)
same,AC50,[10],1.43 µM (active)
Cc1ccc(O)c(C)c1,outcome,[2],inactive
CCC(C)(c1ccc(O)cc1)c1ccc(O)cc1,AC50,[3],15.6 µM (active)
same,AC50,[4],13.7 µM (active)
same,AC50,[1],16.4 µM (active)
same,AC50,[2],9.64 µM (active) and 2.96 µM (active) and 14.1 µM (active)
CC1=C2C[C@H]3[C@@H](CC=C4C[C@@H](O)CC[C@@]43C)[C@@H]2CC[C@]12O[C@@H]1C[C@H](C)CN[C@H]1[C@H]2C,outcome,[3],inactive
same,AC50,[4],0.171 µM (active)
Cc1cc(O)ccc1Cl,outcome,NCBI gene 24521,inactive
same,AC50,[2],2.64 µM (active)
CCCCCCOC(=O)c1ccccc1C(=O)OCCCCCC,outcome,[18],inactive
same,outcome,[15],inactive
CCNc1nc(NC(C)C)nc(SC)n1,outcome,[12],inactive
COc1ccc(O)c(C(C)(C)C)c1,AC50,[4],38.2 µM (active)
ClC1=C(Cl)[C@]2(Cl)[C@@H]3[C@H]4C[C@H]([C@@H]5O[C@H]45)[C@@H]3[C@@]1(Cl)C2(Cl)Cl,outcome,[6],inactive
CCCCCCCCCc1ccc(O)cc1,outcome,[6],inactive
same,outcome,[7],inactive
same,outcome,[12],inactive
CCOC(=O)C(O)(c1ccc(Cl)cc1)c1ccc(Cl)cc1,AC50,[16],6.91 µM (active)

# From PubChem BioAssay (EPA / NIEHS)
